Publication PMC4081100, “A DNA-binding-site landscape and regulatory network analysis for NAC transcription factors in Arabidopsis thaliana”

What was measured:
Assay in all cases: universal protein binding microarray (PBM); transcription factors of Arabidopsis thaliana; high values mean tight binding
[1] = target: T1, GST-ANAC055(1-171) (Arabidopsis thaliana, UniProt Q9LDY8 1-171); conditions: protein: recombinant; tags: GST; chain copies: 2; dsDNA, one strand shown
T1 sequence: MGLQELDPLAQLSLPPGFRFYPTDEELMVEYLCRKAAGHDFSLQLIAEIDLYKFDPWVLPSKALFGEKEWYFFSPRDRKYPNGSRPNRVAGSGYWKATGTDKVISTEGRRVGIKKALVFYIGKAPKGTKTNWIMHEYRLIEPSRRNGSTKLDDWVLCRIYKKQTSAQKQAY
Method in brief: (§1)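 Protein amounts were determined by A280 or anti-GST western blot after glutathione–Sepharose 4B purification of GST-tagged proteins induced in cells, with zinc acetate included for zinc-finger proteins. Duplicate runs at 200 to 500 nM final were done on custom all-10-mer Agilent 4 × 180K arrays made double-stranded by primer extension. The normalised enrichment score (E-score) over gapped and ungapped 8-mers is the measure of binding.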

[2] = target: T2, GST-ATAF1 NAC domain (Arabidopsis thaliana, UniProt Q39013 7-158); conditions: protein: recombinant; tags: GST; chain copies: 2; dsDNA, one strand shown
T2 sequence: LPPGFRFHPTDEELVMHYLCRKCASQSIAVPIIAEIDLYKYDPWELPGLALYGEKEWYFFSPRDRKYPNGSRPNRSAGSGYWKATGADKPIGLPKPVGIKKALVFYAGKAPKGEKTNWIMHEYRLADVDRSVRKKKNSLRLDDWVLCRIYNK
Method in brief: as §1

[3] = target: T3, GST-ANAC092(1-285) full length (Arabidopsis thaliana, UniProt Q9FKA0 1-285); conditions: protein: recombinant; tags: GST; chain copies: 2; dsDNA, one strand shown
T3 sequence: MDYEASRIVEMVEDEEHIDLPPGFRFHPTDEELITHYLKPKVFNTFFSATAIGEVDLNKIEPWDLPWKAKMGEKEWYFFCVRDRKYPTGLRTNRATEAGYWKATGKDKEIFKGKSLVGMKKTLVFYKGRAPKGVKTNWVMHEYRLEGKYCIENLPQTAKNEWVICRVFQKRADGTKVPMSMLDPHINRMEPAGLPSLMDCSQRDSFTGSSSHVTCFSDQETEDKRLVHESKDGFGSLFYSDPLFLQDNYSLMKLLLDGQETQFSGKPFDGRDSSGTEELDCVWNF
Method in brief: as §1

[4] = target: T4, GST-NST2(1-184) (Arabidopsis thaliana, UniProt Q9M274 1-184); conditions: protein: recombinant; tags: GST; chain copies: 2; dsDNA, one strand shown
T4 sequence: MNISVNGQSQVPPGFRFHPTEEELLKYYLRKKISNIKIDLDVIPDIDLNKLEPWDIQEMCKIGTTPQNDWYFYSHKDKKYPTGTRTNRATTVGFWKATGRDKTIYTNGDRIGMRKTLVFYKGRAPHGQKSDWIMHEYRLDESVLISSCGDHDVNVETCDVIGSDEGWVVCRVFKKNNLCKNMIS
Method in brief: as §1

[5] = target: T5, GST-SND1(1-203) (Arabidopsis thaliana, UniProt Q9LPI7 1-203); conditions: protein: recombinant; tags: GST; chain copies: 2; dsDNA, one strand shown
T5 sequence: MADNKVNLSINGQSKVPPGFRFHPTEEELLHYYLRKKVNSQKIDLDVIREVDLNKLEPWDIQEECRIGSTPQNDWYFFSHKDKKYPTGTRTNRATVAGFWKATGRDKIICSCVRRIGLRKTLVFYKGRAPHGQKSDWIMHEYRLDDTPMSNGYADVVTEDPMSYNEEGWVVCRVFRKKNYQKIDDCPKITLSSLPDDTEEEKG
Method in brief: as §1

[6] = target: T6, GST-VND3 NAC domain (Arabidopsis thaliana, UniProt Q9FH59 12-162); conditions: protein: recombinant; tags: GST; chain copies: 2; dsDNA, one strand shown
T6 sequence: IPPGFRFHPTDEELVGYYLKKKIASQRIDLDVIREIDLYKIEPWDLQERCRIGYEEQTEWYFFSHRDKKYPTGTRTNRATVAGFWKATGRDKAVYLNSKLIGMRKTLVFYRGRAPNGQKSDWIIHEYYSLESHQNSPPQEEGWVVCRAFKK
Method in brief: as §1

[7] = target: GST-WRKY1(266-371) (Arabidopsis thaliana, UniProt Q9SI37 266-371); conditions: protein: recombinant; tags: GST; dsDNA, one strand shown
Method in brief: as §1

[8] = target: T7, GST-ANAC092(1-176) (Arabidopsis thaliana, UniProt Q9FKA0 1-176); conditions: protein: recombinant; tags: GST; chain copies: 2; dsDNA, one strand shown
T7 sequence: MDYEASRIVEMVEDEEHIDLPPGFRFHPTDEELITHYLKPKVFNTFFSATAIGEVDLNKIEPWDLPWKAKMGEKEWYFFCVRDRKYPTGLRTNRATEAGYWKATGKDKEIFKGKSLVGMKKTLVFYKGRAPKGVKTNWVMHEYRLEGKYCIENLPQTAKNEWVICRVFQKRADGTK
Method in brief: as §1

[9] = target: T8, GST-ANAC019 NAC domain (Arabidopsis thaliana, UniProt Q9C932 14-162); conditions: protein: recombinant; tags: GST; chain copies: 2; dsDNA, one strand shown
T8 sequence: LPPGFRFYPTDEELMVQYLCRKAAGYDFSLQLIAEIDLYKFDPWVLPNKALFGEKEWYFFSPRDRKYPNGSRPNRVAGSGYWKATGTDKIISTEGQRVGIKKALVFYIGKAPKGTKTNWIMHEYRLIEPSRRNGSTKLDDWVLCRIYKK
Method in brief: as §1

[10] = target: GST-NTL6(1-168) (Arabidopsis thaliana, UniProt Q9SCK6 1-168); conditions: protein: recombinant; tags: GST; chain copies: 2; dsDNA, one strand shown
Method in brief: as §1

[11] = target: T9, GST-NAP(1-166) (Arabidopsis thaliana, UniProt O49255 1-166); conditions: protein: recombinant; tags: GST; chain copies: 2; dsDNA, one strand shown
T9 sequence: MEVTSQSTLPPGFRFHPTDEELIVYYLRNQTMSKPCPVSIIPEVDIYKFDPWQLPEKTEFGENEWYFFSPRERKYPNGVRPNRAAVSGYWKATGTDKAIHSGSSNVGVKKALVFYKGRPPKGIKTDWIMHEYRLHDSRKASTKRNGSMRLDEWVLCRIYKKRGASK
Method in brief: as §1

[12] = target: T10, GST-NTL8 NAC domain (Arabidopsis thaliana, UniProt Q9XIN7 14-156); conditions: protein: recombinant; tags: GST; chain copies: 2; dsDNA, one strand shown
T10 sequence: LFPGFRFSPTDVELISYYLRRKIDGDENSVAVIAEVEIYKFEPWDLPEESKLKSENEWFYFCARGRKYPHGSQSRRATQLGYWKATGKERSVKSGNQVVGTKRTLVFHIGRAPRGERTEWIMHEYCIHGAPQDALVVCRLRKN
Method in brief: as §1

[13] = target: T11, GST-VND7 NAC domain (Arabidopsis thaliana, UniProt Q9C8W9 9-158); conditions: protein: recombinant; tags: GST; chain copies: 2; dsDNA, one strand shown
T11 sequence: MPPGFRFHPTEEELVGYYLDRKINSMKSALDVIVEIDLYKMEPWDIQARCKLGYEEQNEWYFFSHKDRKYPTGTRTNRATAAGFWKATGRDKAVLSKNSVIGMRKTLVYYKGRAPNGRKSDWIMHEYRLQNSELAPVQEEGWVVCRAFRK
Method in brief: as §1

Sequence of GST-WRKY1(266-371) (Q9SI37 266-371): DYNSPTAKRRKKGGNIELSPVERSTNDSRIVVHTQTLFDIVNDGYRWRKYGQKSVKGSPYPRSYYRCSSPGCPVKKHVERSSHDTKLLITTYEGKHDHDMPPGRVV
Sequence of GST-NTL6(1-168) (Q9SCK6 1-168): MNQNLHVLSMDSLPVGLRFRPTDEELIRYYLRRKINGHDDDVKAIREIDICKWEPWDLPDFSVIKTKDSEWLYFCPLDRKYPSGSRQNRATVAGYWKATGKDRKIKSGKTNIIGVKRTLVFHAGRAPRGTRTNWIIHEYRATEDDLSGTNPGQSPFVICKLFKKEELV

Sequence | binding signal [1] [E-score] | binding signal [2] [E-score] | binding signal [3] [E-score] | binding signal [4] [E-score] | binding signal [5] [E-score] | binding signal [6] [E-score] | binding signal [7] [E-score] | binding signal [8] [E-score] | binding signal [9] [E-score] | binding signal [10] [E-score] | binding signal [11] [E-score] | binding signal [12] [E-score] | binding signal [13] [E-score]
GTCAATTA | 0.0852 | 0.202 | 0.159 | 0.147 | 0.122 | 0.104 | 0.42 | – | – | – | – | – | –
ACACGCCT | 0.173 | 0.212 | 0.411 | – | 0.0623 | 0.0938 | – | 0.319 | 0.189 | – | – | – | –
ACAGGGAA | 0.0748 | – | – | 0.0924 | 0.108 | 0.115 | – | 0.128 | – | 0.239 | 0.0751 | 0.409 | –
GTCAACAA | 0.163 | 0.191 | 0.136 | 0.101 | 0.177 | – | 0.478 | – | – | 0.0834 | 0.075 | 0.0573 | 0.07
AGCGTCAA | – | 0.0689 | 0.158 | 0.135 | 0.246 | – | 0.408 | 0.0554 | – | – | 0.0978 | 0.12 | 0.0921
GTAGTCAA | 0.168 | 0.191 | – | 0.112 | 0.0829 | 0.134 | 0.478 | – | – | 0.0675 | 0.0663 | – | –
AAGGAATG | 0.0506 | 0.07 | 0.115 | 0.196 | 0.227 | – | 0.0844 | 0.153 | 0.0613 | 0.422 | – | 0.293 | 0.0905
CACTCAAC | 0.139 | 0.0909 | 0.424 | 0.237 | 0.243 | 0.089 | – | 0.4 | 0.151 | 0.0871 | – | – | –
CAGTCAAA | 0.063 | 0.11 | 0.0634 | – | 0.124 | – | 0.478 | 0.125 | 0.0978 | 0.0796 | 0.0821 | 0.104 | 0.0973
AAGGTAAG | – | 0.11 | 0.225 | 0.144 | 0.2 | 0.113 | – | 0.0968 | 0.175 | 0.306 | – | 0.402 | –
ACTTTCCT | 0.171 | 0.0923 | 0.0813 | 0.144 | 0.145 | – | 0.171 | – | – | 0.292 | – | 0.4 | 0.121
GTCAAAAC | – | 0.178 | 0.11 | – | 0.148 | 0.176 | 0.447 | – | – | – | 0.111 | 0.0569 | –
CACGCATA | 0.0626 | – | 0.411 | 0.121 | 0.18 | 0.116 | – | 0.397 | – | – | 0.147 | – | –
CTAGCGTA | 0.0674 | – | 0.398 | 0.168 | 0.45 | – | – | 0.262 | – | – | 0.0722 | – | 0.118
GAAGGGAA | – | – | – | 0.0954 | 0.112 | – | – | 0.091 | 0.101 | 0.227 | – | 0.44 | 0.0803
ACGCTTCC | 0.106 | 0.139 | 0.402 | 0.206 | 0.296 | – | – | 0.334 | 0.171 | 0.0789 | 0.0721 | – | 0.151
ACGCTATC | – | 0.0721 | 0.454 | 0.303 | 0.431 | – | – | 0.43 | 0.106 | – | 0.104 | – | 0.0789
